Experimental data reported in PubChem BioAssay (NCATS).
Records with an inconclusive call do not appear. Calls of active or inactive are those of the source. The call rests on the fitted dose curve; in most records, active means well fitted cell-killing curve with a large enough effect; inconclusive means small, poorly fitted or top-dose-only effect, or effect the other way; inactive means no such curve, though single readings can be large or run the other way.
Potency means the concentration at half of the fitted maximal effect.

Assay: Quantitative High-Throughput drug screen in 47 multiple myeloma cell lines against the NCATS MIPE library collection: MM1S_ATCC cell viability assay (AID 1918980); further: nearly all actives have a fitted effect of over 45% in size
Settings: MM1S myeloma viability, CellTiter-Glo ATP luminescence, 48 h; series mostly up to 45.8 µM
How it was run: (§1)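 500 cells/well; MIPE 4.0 drugs pin-transferred; 48 h, 37C, 5% CO2. CellTiter-Glo, 5 min RT, luminescence. Controls: DMSO 100%, media 0%.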
With `Cc1ccc(NC(=O)C2(c3ccc4c(c3)OC(F)(F)O4)CC2)nc1-c1cccc(C(=O)O)c1` the Potency was 52.6 nM (active). For `Cc1ccc(-c2ncn(-c3ccc(Nc4nccc(-c5cccc(N6CCOCC6)c5)n4)cc3)n2)cn1`, the Potency was 148 nM (active). For `CCCCOc1c(C(=O)c2c(F)cc(C)cc2F)cnc2n[nH]cc12`, the Potency was 2090 nM (active). For `CC(=O)c1c(C)c2cnc(Nc3ccc(N4CCNCC4)cn3)nc2n(C2CCCC2)c1=O`, the Potency was 20900 nM (active). In the case of `O=c1[nH]nc(Sc2ncc([N+](=O)[O-])s2)n1-c1ccc2c(c1)OCCO2`, the Potency is reported as 2350 nM (active). In the case of `CN(C)CC=CC(=O)Nc1cc2c(Nc3ccc(F)c(Cl)c3)ncnc2cc1O[C@H]1CCOC1`, the Potency is reported as 5900 nM (active). With `CC(NCc1ccc2c(c1)nc(NC(=O)c1ccc(-c3cn[nH]c3)s1)n2CC(C)(C)O)C(C)(C)C` (centres undefined) the Potency was 332 nM (active). In the case of `CC(=O)OCC(=O)[C@@]1(O)[C@H](C)C[C@H]2[C@@H]3C=C(C)C4=Cc5c(cnn5-c5ccccc5)C[C@]4(C)[C@@H]3[C@@H](O)C[C@@]21C`, the Potency is reported as 13.2 nM (active). In the case of `CC(C)(C)c1cnc(CSc2cnc(NC(=O)C3CCNCC3)s2)o1`, the Potency is reported as 66.2 nM (active). In the case of `Cc1ccc(C(=O)Nc2cccc(C(F)(F)F)c2)cc1-c1ccc2nc(NCCN3CCOCC3)ncc2c1`, the Potency is reported as 16600 nM (active). In the case of `OCCCNc1cc(-c2ccnc(Nc3cccc(Cl)c3)n2)ccn1`, the Potency is reported as 118 nM (active). For `CC(C)c1ccccc1Cc1cc(C(=O)Nc2ccc(S(=O)(=O)c3ccccc3C(C)(C)C)cc2)c(O)c(O)c1O`, the Potency was 11800 nM (active). In the case of `Cn1cc(-c2[nH]c3cc(NC(=O)[C@H](N)C4CCCCC4)cc4c3c2C=NNC4=O)cn1`, the Potency is reported as 1180 nM (active). With `N#CCNC(=O)c1ccc(-c2ccnc(Nc3ccc(N4CCOCC4)cc3)n2)cc1` the Potency was 18700 nM (active). With `CN1CC[C@@H](c2c(O)cc(O)c3c(=O)cc(-c4ccccc4Cl)oc23)[C@@H](O)C1` the Potency was 93.5 nM (active). In the case of `NC(=O)Nc1cc(-c2cccc(F)c2)sc1C(=O)N[C@H]1CCCNC1`, the Potency is reported as 132 nM (active). For `CN(C)Cc1c(C(=O)NCCOc2ccc(C(=O)NO)cc2)oc2ccccc12`, the Potency was 469 nM (active). In the case of `Cc1[nH]nc2ccc(-c3cncc(OC[C@@H](N)Cc4ccccc4)c3)cc12`, the Potency is reported as 935 nM (active). With `COC(=O)[C@]12CCC(C)(C)C[C@@H]1[C@@H]1C(=O)C=C3[C@@]4(C)C=C(C#N)C(=O)C(C)(C)[C@@H]4CC[C@@]3(C)[C@]1(C)CC2` the Potency was 418 nM (active). In the case of `CC(C)C[C@H](NC(=O)CNC(=O)c1cc(Cl)ccc1Cl)B(O)O`, the Potency is reported as 41.8 nM (active). With `O=C(CCCCCCNC(=O)c1cnc(N(c2ccccc2)c2ccccc2)nc1)NO` the Potency was 6620 nM (active). In the case of `CC=C1NC(=O)[C@H]2CSSCCC=C[C@H](CC(=O)N[C@H](C(C)C)C(=O)N2)OC(=O)[C@H](C(C)C)NC1=O`, the Potency is reported as 33.2 nM (active). In the case of `O=C(Nc1cc(C(F)(F)F)cc(C(F)(F)F)c1)c1cc(Cl)ccc1O`, the Potency is reported as 590 nM (active). With `O=C(Nc1cn[nH]c1-c1nc2ccc(CN3CCOCC3)cc2[nH]1)NC1CC1` the Potency was 1870 nM (active). With `CNc1nccc(-c2cccnc2Oc2cc(C(=O)Nc3cccc(C(F)(F)F)c3)ccc2C)n1` the Potency was 18700 nM (active).

Assay: Quantitative High-Throughput drug screen in 47 multiple myeloma cell lines against the NCATS MIPE library collection: MM1R_ATCC cell viability assay (AID 1918981); further: nearly all actives have a fitted effect of over 35% in size
Settings: MM1R multiple myeloma cells, CellTiter-Glo viability, 48 h; series mostly up to 45.8 µM
How it was run: as §1
For `Cc1ccc(NC(=O)C2(c3ccc4c(c3)OC(F)(F)O4)CC2)nc1-c1cccc(C(=O)O)c1`, the Potency was 0.059 µM (active). With `COc1ccc(C(=O)CC2(O)C(=O)Nc3c(Cl)ccc(Cl)c32)cc1` (centres undefined) the Potency was 5.26 µM (active). For `Cc1ccc(-c2ncn(-c3ccc(Nc4nccc(-c5cccc(N6CCOCC6)c5)n4)cc3)n2)cn1`, the Potency was 0.105 µM (active). In the case of `CCCCOc1c(C(=O)c2c(F)cc(C)cc2F)cnc2n[nH]cc12`, the Potency is reported as 3.72 µM (active). In the case of `CC(=O)c1c(C)c2cnc(Nc3ccc(N4CCNCC4)cn3)nc2n(C2CCCC2)c1=O`, the Potency is reported as 14.8 µM (active). With `CNC(=O)c1ccc(N2C(=S)N(c3cnc(C#N)c(C(F)(F)F)c3)C(=O)C23CCC3)cc1F` the Potency was 1.05 µM (active). For `O=c1[nH]nc(Sc2ncc([N+](=O)[O-])s2)n1-c1ccc2c(c1)OCCO2`, the Potency was 1.32 µM (active). With `CN(C)CC=CC(=O)Nc1cc2c(Nc3ccc(F)c(Cl)c3)ncnc2cc1O[C@H]1CCOC1` the Potency was 13.2 µM (active). For `Cn1c2ccccc2c2c3c(c4c5ccccc5n(CCC#N)c4c21)CNC3=O`, the Potency was 1.66 µM (active). For `CC(NCc1ccc2c(c1)nc(NC(=O)c1ccc(-c3cn[nH]c3)s1)n2CC(C)(C)O)C(C)(C)C` (centres undefined), the Potency was 0.469 µM (active). With `C#Cc1cccc(Nc2ncnc3cc(OC)c(OCCCCCCC(=O)NO)cc23)c1` the Potency was 0.166 µM (active). In the case of `CC1(O)CC(c2nc(-c3ccc4ccc(-c5ccccc5)nc4c3)c3c(N)nccn23)C1` (centres undefined), the Potency is reported as 0.187 µM (active). With `CC(=O)OCC(=O)[C@@]1(O)[C@H](C)C[C@H]2[C@@H]3C=C(C)C4=Cc5c(cnn5-c5ccccc5)C[C@]4(C)[C@@H]3[C@@H](O)C[C@@]21C` the Potency was 9.35 µM (active). For `CC(C)(C)c1cnc(CSc2cnc(NC(=O)C3CCNCC3)s2)o1`, the Potency was 0.105 µM (active). For `CCS(=O)(=O)c1cccc(-c2cc(C(=O)NC3CCN(C)CC3)c(C)c3[nH]c4ncc(C)cc4c23)c1`, the Potency was 1.66 µM (active). For `Cc1ccc(C(=O)Nc2cccc(C(F)(F)F)c2)cc1-c1ccc2nc(NCCN3CCOCC3)ncc2c1`, the Potency was 14.8 µM (active). With `CNC(=O)c1ccccc1Nc1nc(Nc2ccc(N3CCOCC3)cc2OC)ncc1Cl` the Potency was 0.833 µM (active). For `OCCCNc1cc(-c2ccnc(Nc3cccc(Cl)c3)n2)ccn1`, the Potency was 0.0935 µM (active). In the case of `CC(C)c1ccccc1Cc1cc(C(=O)Nc2ccc(S(=O)(=O)c3ccccc3C(C)(C)C)cc2)c(O)c(O)c1O`, the Potency is reported as 10.5 µM (active). For `Cn1cc(-c2[nH]c3cc(NC(=O)[C@H](N)C4CCCCC4)cc4c3c2C=NNC4=O)cn1`, the Potency was 1.05 µM (active). In the case of `N#CCNC(=O)c1ccc(-c2ccnc(Nc3ccc(N4CCOCC4)cc3)n2)cc1`, the Potency is reported as 9.35 µM (active). In the case of `CN1CC[C@@H](c2c(O)cc(O)c3c(=O)cc(-c4ccccc4Cl)oc23)[C@@H](O)C1`, the Potency is reported as 0.105 µM (active). For `NC(=O)Nc1cc(-c2cccc(F)c2)sc1C(=O)N[C@H]1CCCNC1`, the Potency was 0.148 µM (active). With `CN(C)Cc1c(C(=O)NCCOc2ccc(C(=O)NO)cc2)oc2ccccc12` the Potency was 0.469 µM (active). For `Cc1[nH]nc2ccc(-c3cncc(OC[C@@H](N)Cc4ccccc4)c3)cc12`, the Potency was 1.32 µM (active). In the case of `COC(=O)[C@]12CCC(C)(C)C[C@@H]1[C@@H]1C(=O)C=C3[C@@]4(C)C=C(C#N)C(=O)C(C)(C)[C@@H]4CC[C@@]3(C)[C@]1(C)CC2`, the Potency is reported as 0.264 µM (active). With `CC(C)C[C@H](NC(=O)CNC(=O)c1cc(Cl)ccc1Cl)B(O)O` the Potency was 0.0418 µM (active). For `O=C(CCCCCCNC(=O)c1cnc(N(c2ccccc2)c2ccccc2)nc1)NO`, the Potency was 3.72 µM (active). For `CC=C1NC(=O)[C@H]2CSSCCC=C[C@H](CC(=O)N[C@H](C(C)C)C(=O)N2)OC(=O)[C@H](C(C)C)NC1=O`, the Potency was 0.0166 µM (active). In the case of `CC1=C(CO)C(=O)O[C@@H]([C@@H](C)[C@H]2CC[C@H]3[C@@H]4C[C@H]5O[C@]56[C@@H](O)C=CC(=O)[C@]6(C)[C@@H]4CC[C@]23C)C1`, the Potency is reported as 0.132 µM (active). For `CC(=O)Nc1nc(C)c(-c2ccc(Cl)c(S(=O)(=O)NCCO)c2)s1`, the Potency was 7.43 µM (active). For `O=C(Nc1cc(C(F)(F)F)cc(C(F)(F)F)c1)c1cc(Cl)ccc1O`, the Potency was 1.05 µM (active). With `O=C(Nc1cn[nH]c1-c1nc2ccc(CN3CCOCC3)cc2[nH]1)NC1CC1` the Potency was 2.96 µM (active). For `CNc1nccc(-c2cccnc2Oc2cc(C(=O)Nc3cccc(C(F)(F)F)c3)ccc2C)n1`, the Potency was 20.9 µM (active).
